Laboratory results taken from PubChem BioAssay AID1159580 (chemical genetic matrix, 2015).
“And” between values parts separate entries of the source, which are not always exact repeats. Identical values can stand only once. Screen size: about 5,500 compounds; about 2,000 (36%) were called active. Not shown: some 18% with an inconclusive outcome. Cut-off read from the data, not from the text of the source: active = normalized growth mostly below about 0.91 (no sharp cut-off); inconclusive = no clear call, values can overlap the other calls; inactive = mostly above about 0.92. The list shows a part of the results.

Test: chemical genetic growth profiling, strain panel (AID 1159580);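 note: tested at 20 µM; growth read once vehicle control cultures reached saturation at 30 °C; 1 = growth at the plate median or of vehicle wells; lower values mean less growth of the strain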
Details: S. cerevisiae deletion strains, growth OD

Measured: normalized growth

COc1cnc(NS(=O)(=O)c2ccc(N)cc2)nc1
inactive: locus YAL021C, strain ccr4, hits give low values 1.01 | locus YAL026C, strain drs2, hits give low values 1 | locus YAL030W, strain snc1, hits give low values 1.01 | locus YBL061C, strain skt5, hits give low values 0.994 | locus YBR009C, strain hhf1, hits give low values 1.01 | locus YBR021W, strain FUR4, hits give low values 1.02 | locus YBR023C, strain chs3, hits give low values 0.998 | locus YBR171W, strain sec66, hits give low values 0.993 | locus YBR229C, strain ROT2, hits give low values 0.956 | locus YBR231C, strain swc5, hits give low values 0.991 | locus YBR279W, strain paf1, hits give low values 0.993 | locus YCL011C, strain gbp2, hits give low values 1 | locus YCL016C, strain dcc1, hits give low values 0.983 | locus YCL029C, strain bik1, hits give low values 0.98 | locus YCL069W, strain vba3, hits give low values 1 | locus YCR088W, strain abp1, hits give low values 1 | locus YDL005C, strain med2, hits give low values 0.997 | locus YDL035C, strain GPR1, hits give low values 0.996 | locus YDL040C, strain nat1, hits give low values 1 | locus YDL074C, strain BRE1, hits give low values 0.988 | locus YDL101C, strain DUN1, hits give low values 0.98 | locus YDL134C, strain PPH21, hits give low values 1 | locus YDL185W, strain tfp1, hits give low values 0.962 | locus YDL192W, strain arf1, hits give low values 0.972 | locus YDR001C, strain nth1, hits give low values 0.997 | locus YDR069C, strain doa4, hits give low values 1.01 | locus YDR101C, strain arx1, hits give low values 0.983 | locus YDR137W, strain rgp1, hits give low values 0.996 | locus YDR159W, strain sac3, hits give low values 0.92 | locus YDR162C, strain NBP2, hits give low values 0.992 | locus YDR195W, strain ref2 0.984 | locus YDR297W, strain sur2, hits give low values 1.01 | locus YDR318W, strain mcm21, hits give low values 0.986 | locus YDR334W, strain swr1, hits give low values 0.998 | locus YDR335W, strain msn5, hits give low values 0.993 | locus YDR388W, hits give low values 0.985 | locus YDR392W, strain spt3, hits give low values 0.925 | locus YDR502C, strain sam2, hits give low values 0.987 | locus YEL003W, strain gim4, hits give low values 1 | locus YEL037C, strain rad23, hits give low values 0.999 | locus YEL061C, strain CIN8 (second series), hits give low values 1 | locus YEL061C, strain CIN8, hits give low values 0.979 | locus YER015W, strain faa2, hits give low values 1 | locus YER016W, strain bim1, hits give low values 0.998 | locus YER110C, hits give low values 0.969 | locus YER111C, strain swi4, hits give low values 1.01 | locus YER155C, strain BEM2 (second series), hits give low values 1.02 | locus YER155C, strain BEM2, hits give low values 1 | locus YER167W, strain BCK2, hits give low values 0.99 | locus YFR010W, strain ubp6, hits give low values 0.989 | locus YGL078C, strain dbp3, hits give low values 0.978 | locus YGL086W, strain mad1, hits give low values 0.985 | locus YGL167C, strain pmr1, hits give low values 0.993 | locus YGL173C, strain kem1, hits give low values 1.01 | locus YGL227W, strain vid30, hits give low values 1 | locus YGL240W, strain doc1, hits give low values 0.994 | locus YGL248W, strain PDE1, hits give low values 0.976 | locus YGL253W, strain hxk2, hits give low values 0.994 | locus YGR135W, strain pre9, hits give low values 0.988 | locus YGR229C, strain SMI1, hits give low values 1.01 | locus YGR252W, strain gcn5, hits give low values 0.949 | locus YHR013C, strain ard1, hits give low values 1 | locus YHR027C, strain rpn1, hits give low values 0.982 | locus YHR030C, strain SLT2, hits give low values 1 and 0.997 | locus YHR079C, strain IRE1 (second series), hits give low values 0.984 | locus YHR079C, strain IRE1, hits give low values 0.989 | locus YHR094C, strain hxt1, hits give low values 0.984 | locus YHR129C, strain ARP1, hits give low values 0.997 | locus YHR142W, strain chs7, hits give low values 1 | locus YHR200W, strain rpn10, hits give low values 0.969 | locus YIL066C, strain RNR3, hits give low values 0.978 | locus YIL073C, strain SPO22, hits give low values 0.999 | locus YIL125W, strain kgd1, hits give low values 0.974 | locus YIR030C, strain dcg1, hits give low values 0.982 | locus YJL092W, strain hpr5, hits give low values 1 | locus YJL095W, strain BCK1 (second series), hits give low values 0.988 | locus YJL095W, strain BCK1, hits give low values 0.983 and 1.01 | locus YJL115W, strain asf1, hits give low values 0.993 | locus YJL129C, strain trk1, hits give low values 0.986 | locus YJL134W, strain LCB3, hits give low values 0.995 | locus YJL154C, strain vps35, hits give low values 1 | locus YJL164C, strain tpk1, hits give low values 0.981 | locus YJL166W, strain qcr8, hits give low values 1.01 | locus YJL168C, strain set2, hits give low values 0.982 | locus YJL187C, strain SWE1 (second series), hits give low values 0.965 | locus YJR043C, strain POL32, hits give low values 0.992 | locus YJR066W, strain TOR1, hits give low values 0.934
